Screens deposited in PubChem by National Center for Advancing Translational Sciences (NCATS).
TGFb SMAD3 inh: TGF-b pathway inhibition; HepG2 CAGA-GFP TGF-b/SMAD3 reporter, GFP fluorescence, 18 h; TGF-beta stimulated, 500 pg/mL final; Potency, µM (titrated, usually from 46.1 µM), for the others: at the highest dose activity, negative = inhibition, usual class: inhibitors; 1.2% of 410,000 active; AID 588855; further: on the % scale 0 is the no-effect control and ±100 the full control effect; nearly all actives have a fitted effect of over 65% in size
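Smad-responsive CAGA-GFP expression was quantified in HEPG2 cells exposed to compounds and 500 pg/mL final TGF-beta for 18 h at 37 degrees C; unstimulated wells defined full inhibition.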
Gal4-VP16 FLuc: inhibits Gal4-VP16 luciferase reporter, ROR gamma counter-screen; Drosophila S2 Gal4-VP16 UAS-luciferase, luminescence, 20 h; 3.5% of 310,000 active; Potency, µM (series often up to 53.6 µM), without a hit: top-dose activity, negative = inhibition, most hits filed as inhibitors; AID 2546;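 further: Gal4-VP16 expression switched on by copper sulfate through the metallothionein promoter; on the % scale 0 is the no-effect control and ±100 the full control effect; nearly all actives have a fitted effect of over 50% in size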
HepG2 tox: counter-screen for TGF-b inhibitors: cytotoxicity in HepG2 cells; Potency, µM (doses to about 46.1 µM), without a hit: top-dose activity change, negative = cytotoxicity, actives largely listed as cytotoxic; AID 588856; HepG2 CAGA-GFP viability, ATP luminescence, 18 h; 0.76% of 410,000 active
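HepG2 CAGA-GFP cells (1000/well, DMEM with 1% FBS) received compound, then TGF-beta at 500 pg/mL final, and were incubated 18 hours at 37 degrees C. Viability was read by CellTiter-Glo luminescence. Media-only wells were set as complete cell-killing and DMSO as no toxicity.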
ATXN2 expr inh: reduces ATXN2 reporter expression in HEK-293 cells | HEK-293 ATXN2-luciferase reporter, luminescence, 24 h | Potency, µM (top dose mostly 57 µM), for the others: top-dose activity change, negative = inhibition, hits mostly inhibitors | 0.72% of 360,000 active; further: on the % scale 0 is the no-effect control and ±100 the full control effect; nearly all actives have a fitted effect of over 55% in size
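qHTS (up to 57 uM final) was run with 24 h compound exposure of reporter cells at 37 °C. Each well was multiplexed: SteadyGlo luminescence measured ATXN2-luciferase expression after a fluorogenic Gly-Phe-AFC viability readout (25 uM final).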
S2 tox: cell viability loss in ATXN counter-screen. S2 cells (HEK-293 line with an ATXN2-luciferase reporter) viability, CellTiter-Fluor protease fluorescence, 24 h. Potency, µM (highest dose often 56.7 µM), most hits filed as cytotoxic. 0.49% of 400,000 active. AID 651635; further: nearly all actives have a fitted effect of over 40% in size
RORg inh: blocks mouse ROR gamma transcriptional activity; Potency, µM (doses to about 53.6 µM), for the others: top-dose activity change, negative = inhibition, most hits filed as inhibitors; 5.4% of 310,000 active; P51450; Drosophila S2 Gal4-RORgamma UAS-luciferase reporter, 20 h; further: on the % scale 0 is the no-effect control and ±100 the full control effect; nearly all actives have a fitted effect of over 60% in size
Target sequence (P51450 whole entry, looked up, the tested form may be a part): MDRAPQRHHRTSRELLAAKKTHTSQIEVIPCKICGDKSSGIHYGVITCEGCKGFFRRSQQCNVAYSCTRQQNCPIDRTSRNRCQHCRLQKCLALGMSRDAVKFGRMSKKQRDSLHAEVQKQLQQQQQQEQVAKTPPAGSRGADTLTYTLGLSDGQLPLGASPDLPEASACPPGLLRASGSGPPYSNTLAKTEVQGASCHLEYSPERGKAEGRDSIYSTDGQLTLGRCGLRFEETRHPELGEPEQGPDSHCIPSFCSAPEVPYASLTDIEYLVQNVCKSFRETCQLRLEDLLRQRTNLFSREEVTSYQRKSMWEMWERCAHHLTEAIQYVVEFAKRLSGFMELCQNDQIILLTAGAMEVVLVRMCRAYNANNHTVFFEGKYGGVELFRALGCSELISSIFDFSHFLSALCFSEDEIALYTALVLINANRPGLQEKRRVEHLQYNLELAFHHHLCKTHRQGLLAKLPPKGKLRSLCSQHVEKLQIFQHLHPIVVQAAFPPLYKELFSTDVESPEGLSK
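Compounds are pin-transferred onto Drosophila Schneider cells expressing a copper-inducible Gal4–ROR gamma transactivation domain fusion. After 1 hr, copper sulfate is added to 700 uM final; luciferase is read 20 hr later.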
* hit, by the source's call; i = inactive; ? = inconclusive; . = no result shown; ! = not active in a repeat; [ ] = remark or other dose. This is a sample that favours compounds with a hit; in the whole collection about 6.3% have one here. The call rests on the fitted dose curve; in most records, active means well fitted curve in the direction sought with a large enough effect; inconclusive means small, poorly fitted or top-dose-only effect, or another doubt; inactive means no such curve, though single readings can be large; an effect the other way counts as inactive or inconclusive. Potency means the concentration at half of the fitted maximal effect.

SMILES	TGFb SMAD3 inh	Gal4-VP16 FLuc	HepG2 tox	ATXN2 expr inh	S2 tox	RORg inh
COc1cc(SC)ccc1C(=O)Nc1ccc(Cl)cn1	-24%	8.9µM*	-12%	?	?	7.9µM*
COc1ccc(C(=O)NC(=S)NCc2ccco2)cc1OC	-8%	16%[0.365 µM]	-28%	-9%	i	18µM*
Cc1ccc(NC(=S)N2CCCC(c3nc4ccccc4[nH]3)C2)cc1 (configuration not stated)	-6%	-4%	-10%	.	i	?
COc1cc(/C=N/NC(=S)N/N=C/c2cc(OC)c(OC)c(OC)c2)cc(OC)c1OC	0%	4µM*	-3%	-2%	?	?
CC(=O)c1cccc(NC(=O)C(C)OC(=O)c2ccc(S(C)(=O)=O)c([N+](=O)[O-])c2)c1 (configuration not stated)	11µM*	.	14µM*	.	.	.
Cc1ccnc(NC(=O)CNC(=O)c2ccc(C)s2)c1	-28%	.	0%	-26%	i	.
COc1cccc(/C=N/NC(=O)c2nc(-c3ccccc3)cc(-c3ccccc3)n2)c1O	-21%	-10%	-31%	10µM*	i	27%
COc1ccc(OC)c(Nc2c3ccccc3nc3ccccc23)c1	13µM*	?	-27%	11µM*	14µM*	?
N#Cc1nc(-c2ccc(COc3ccc(Cl)cc3)o2)oc1N1CCC(C(N)=O)CC1	?	.	-19%	20µM*	?	.
C=CCNc1nc2c(c(=O)n(C)c(=O)n2C)n1CCCCCC	-12%	5µM*	-1%	-22%	i	?
O=C(CCN1CCN(c2ccccc2)CC1)NNC(=S)Nc1ccccc1Cl	-1%	-20%	6%	-23%	i	8.9µM*
COc1cc2c(cc1CC=C(C)C)C(=O)C[C@@H](c1ccc(O)cc1)O2	.	11µM*	.	.	.	-40%
CCC(=O)N1CCN(c2ccc(NC(=O)COc3ccc(CC)cc3)cc2)CC1	-1%	-20%	-10%	-32%	i	-13%
Cc1ccc2occ(/C=N/NC(=O)[C@@H](N)Cc3ccccc3)c(=O)c2c1	-22%	1%	10µM*	7%	i	15%
COC(=O)c1sccc1NC(=O)c1cccc(F)c1	-13%	.	-36%	7%	i	.
CCN(CC)c1ccc(/C=N/NC(=O)C2CC2)cc1	17%	18%	-9%	0%	i	9%
COC(=O)c1ccccc1NC(=S)NC(NC(=O)c1ccccc1[N+](=O)[O-])C(Cl)(Cl)Cl (configuration not stated)	7%	?	-29%	1%	i	13µM*
COc1ccc2c(c1)O[C@@H](c1cccc(C(F)(F)F)c1)[C@H](OC(=O)NCc1ccc3c(c1)OCO3)C2=O	.	1%	.	.	.	-6%
CSc1ccc(NC(=O)C2(C)CCN2C(=O)c2ccccc2CCc2ccccc2)cc1 (configuration not stated)	8%	.	5%	-11%	i	.
CCN(CC)c1ccc(N=C2C(=O)Nc3ccccc32)cc1	?	0%	13µM*	?	?	-18%
N#CC1=C(SCC(=O)NC2CC2)NC(=O)C(C#N)C12CCCCC2 (configuration not stated)	0%	-4%	0%	2%	i	-3%
CC1CCN(C(=S)NC(=O)c2cccs2)CC1	-5%	0.89µM*	-5%	8%	i	0.25µM*
O=C(NNC(=S)Nc1ccccc1Cl)c1ccccc1	4%	-22%	-11%	42%	?	13µM*
C=CCOc1ccc(CNc2nccs2)cc1OCC	-3%	-20%	7%	0%	i	25%
CCOc1nc(Nc2ccccc2F)nc(OCC)n1	9%	17%	-8%	.	i	24%
SMILES	TGFb SMAD3 inh	Gal4-VP16 FLuc	HepG2 tox	ATXN2 expr inh	S2 tox	RORg inh
COc1ccc2[nH]c(C)c(CCNC(=S)Nc3ccc(F)cc3)c2c1	?	3.5µM*	-8%	.	i	4µM*
COC(c1ccccc1)(c1ccccc1)[C@H](Oc1nc(C)cc(C)n1)C(=O)O	.	.	.	-8%	i	.
COc1ccc(Cn2nnnc2CN2CCC(c3nc4ccccc4s3)CC2)cc1	1%	6%	-21%	-25%	i	18%
CS(=O)(=O)c1ccc(C(=O)NCCN2C(=O)S/C(=C\c3cccnc3)C2=O)cc1[N+](=O)[O-]	14µM*	?	-142%	.	.	5.6µM*
Cc1ccc(CN2C[C@H](Sc3ccccn3)C[C@H]2C(=O)Nc2ccc3sc(C)nc3c2)cc1	.	.	.	.	i	.
CC1CC(CC(=O)NC(=S)Nc2ccccc2Cl)C(=O)O1 (configuration not stated)	-20%	-16%[10 µM]	-12%	.	i	-25%
CC(=O)c1ccc(-c2ccc3c4c(ccc3c2)OC(CNC(=O)[C@@H]2CCCN2C(C)=O)C4)s1 (some centres not stated)	.	.	.	.	i	.
CCCNC(=O)c1ccc2c(=O)c(O)c(-c3cccc(Br)c3)[nH]c2c1	?	-1%	1%	22µM*	i	-43%
O=C(CCCn1c(=S)[nH]c2cc3c(cc2c1=O)OCO3)N1CCN(c2ccc(Cl)cc2)CC1	-4%	5.6µM*	-27%	.	.	6.3µM*
O=C(NC(=S)Nc1nc2c(s1)CCCC2)c1ccc(C(=O)c2ccccc2)cc1	-11%	?	3%	7%	i	?
COc1cccc(-c2nc(CS(=O)(=O)CC(=O)N3CCN(c4ccccc4)CC3)c(C)o2)c1	11µM*	.	-12%	.	.	.
Cc1nc(NC(=O)c2ccco2)sc1C(=O)O	1%	11µM*	5µM*	-9%	i	7.1µM*
COc1cc(OC)c(S(=O)(=O)NCc2cccnc2)cc1NC(C)=O	-20%	3%	-19%	.	i	19%
COc1ccc(OCC(=O)Nc2nccs2)cc1	2%	7.9µM*	-26%	?	.	3.5µM*
COc1cc(CN2CCOc3ccc(C(O)c4cccnc4)cc3C2)cc(OC)c1 (configuration not stated)	.	.	.	.	i	.
CN(C)CCN1CCN(C2CN(Cc3ccc(F)cc3)S(=O)(=O)C2)CC1 (configuration not stated)	-9%	.	-1%	9%	i	.
COC(=O)c1sccc1NC(=O)Nc1ccc(OC)cc1	-4%	?	-19%	24%	i	-6%
CN(Cc1ccccc1)C(=O)[C@@H]1CCCN1C(=O)[C@@H]1CCCN1C(=O)c1cccs1	.	.	.	9%	i	.
Cc1ccc2[nH]c(C(=O)NCc3nc(-c4cccc(NC(=O)c5cc(C)oc5C)c4)oc3C)cc2c1	.	.	.	.	i	.
CCOC(=O)N(C)C[C@@H]1OCc2cnnn2CCCC(=O)N([C@H](C)CO)C[C@@H]1C	2%	.	-1%	3%	i	.
CCCc1nc2ccccc2n1Cc1ccccc1OC	0%	?	6%	-25%	i	6.3µM*
